We go through 5 compounds from ChEMBL document CHEMBL3988442, “University of Dundee, Small-Polar-MMV Screening Library” (2021).

For some assays here: Results with a measured potency or affinity are listed apart.

What all share (design): scale not given: direction of the effect not stated beside the values
Experiment [1] has as its target Protein translocase subunit SecA (Escherichia coli (strain K12)) (UniProt P10408). Briefly: Assay to Identify E. coli SecA ATPase Inhibitors. The format is functional. Particulars: 30 µM.
For experiment [2], the target named is T1, Ubiquitin-activating enzyme e1, putative (Leishmania donovani (strain BPK282A1)) (UniProt E9BSI1).
T1 sequence (whole entry): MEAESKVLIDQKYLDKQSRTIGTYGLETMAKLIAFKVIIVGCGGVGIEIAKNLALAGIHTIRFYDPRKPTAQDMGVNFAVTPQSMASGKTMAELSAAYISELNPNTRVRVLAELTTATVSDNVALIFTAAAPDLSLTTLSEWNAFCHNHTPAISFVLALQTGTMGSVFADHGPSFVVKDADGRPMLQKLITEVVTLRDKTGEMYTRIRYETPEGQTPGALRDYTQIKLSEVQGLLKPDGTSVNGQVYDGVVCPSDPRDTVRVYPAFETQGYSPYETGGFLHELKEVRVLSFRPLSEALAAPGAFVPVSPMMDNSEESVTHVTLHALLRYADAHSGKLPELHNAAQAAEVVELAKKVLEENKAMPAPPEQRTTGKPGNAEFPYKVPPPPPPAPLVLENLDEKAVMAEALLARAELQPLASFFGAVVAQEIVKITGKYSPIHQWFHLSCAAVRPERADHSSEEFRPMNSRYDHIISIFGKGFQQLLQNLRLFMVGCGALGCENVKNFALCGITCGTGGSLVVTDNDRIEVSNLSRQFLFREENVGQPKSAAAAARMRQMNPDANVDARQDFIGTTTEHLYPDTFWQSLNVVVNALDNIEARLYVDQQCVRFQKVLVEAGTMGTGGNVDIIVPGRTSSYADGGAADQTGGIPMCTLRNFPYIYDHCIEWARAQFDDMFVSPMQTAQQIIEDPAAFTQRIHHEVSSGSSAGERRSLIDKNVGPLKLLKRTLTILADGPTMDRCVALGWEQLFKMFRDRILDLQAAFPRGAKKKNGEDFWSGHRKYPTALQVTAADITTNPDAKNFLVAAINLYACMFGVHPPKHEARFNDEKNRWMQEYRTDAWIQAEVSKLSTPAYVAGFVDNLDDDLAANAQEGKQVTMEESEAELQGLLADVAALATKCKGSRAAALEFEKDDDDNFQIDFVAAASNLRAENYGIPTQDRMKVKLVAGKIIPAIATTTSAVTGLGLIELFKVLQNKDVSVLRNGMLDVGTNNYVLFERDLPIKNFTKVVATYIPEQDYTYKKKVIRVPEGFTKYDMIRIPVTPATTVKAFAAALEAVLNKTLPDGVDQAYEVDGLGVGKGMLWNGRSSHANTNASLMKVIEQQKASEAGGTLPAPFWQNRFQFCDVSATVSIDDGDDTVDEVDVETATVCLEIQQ
Briefly: Leishmania donovani Ubiquitin Activating Enzyme (LdE1). The format is functional. Particulars: 30 µM.

For experiment [3], the target named is T2, Aspartate--tRNA(Asp/Asn) ligase (Mycobacterium tuberculosis (strain ATCC 25618 / H37Rv)) (UniProt P9WFW3). Note: in the data most compounds retested in dose-response had high values.
T2 sequence (whole entry): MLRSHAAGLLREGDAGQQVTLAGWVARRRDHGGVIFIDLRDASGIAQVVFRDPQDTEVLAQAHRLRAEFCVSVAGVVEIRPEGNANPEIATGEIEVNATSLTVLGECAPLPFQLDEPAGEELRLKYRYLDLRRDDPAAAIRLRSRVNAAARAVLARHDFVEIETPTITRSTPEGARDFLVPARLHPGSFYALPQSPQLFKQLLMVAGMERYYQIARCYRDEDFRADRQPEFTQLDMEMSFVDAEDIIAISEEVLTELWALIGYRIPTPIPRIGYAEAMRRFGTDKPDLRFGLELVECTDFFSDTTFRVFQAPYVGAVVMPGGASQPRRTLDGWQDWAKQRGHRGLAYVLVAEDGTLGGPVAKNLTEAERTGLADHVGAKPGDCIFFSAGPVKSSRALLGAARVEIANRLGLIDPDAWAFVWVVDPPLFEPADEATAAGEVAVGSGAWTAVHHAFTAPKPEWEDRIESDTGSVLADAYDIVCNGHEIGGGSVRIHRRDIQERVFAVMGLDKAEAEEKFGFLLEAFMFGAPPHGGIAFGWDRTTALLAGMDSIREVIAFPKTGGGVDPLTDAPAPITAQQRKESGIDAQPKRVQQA
The experiment in a line: Assay for Asp RNA synthetase-1 from Mycobacterium tuberculosis. Conditions: 30 µM. Type of experiment: functional.

For experiment [4], the target named is AMP-activated protein kinase, AMPK (Homo sapiens) (UniProt P54646+O43741+P54619+Q9UGJ0+Q9Y478+Q13131+Q9UGI9). The experiment in a line: AMP-dependent Kinase enzyme assay. An in vitro enzyme assay that detects ADP turnover that is directly proportional to AMPK activity. This uses naive AMPK that is activated during the assay with MK-8722. The format is functional. Particulars: 30 µM.

For experiment [5], the target named is Sialic acid-binding Ig-like lectin 9 (Homo sapiens) (UniProt Q9Y336). Briefly: Hs-Siglec9 ALPHAscreen SOP 20170721. Conditions: 10 µM.
The subject of a further experiment is Trypanosoma cruzi. Briefly: Trypanosoma cruzi phosphomannomutase and mannose-1-phosphate guanylyltransferase assay. The format is functional. Particulars: 10 µM.
The target in experiment [6] is T3, Arginase-2, mitochondrial (Homo sapiens) (UniProt P78540).
T3 sequence (whole entry): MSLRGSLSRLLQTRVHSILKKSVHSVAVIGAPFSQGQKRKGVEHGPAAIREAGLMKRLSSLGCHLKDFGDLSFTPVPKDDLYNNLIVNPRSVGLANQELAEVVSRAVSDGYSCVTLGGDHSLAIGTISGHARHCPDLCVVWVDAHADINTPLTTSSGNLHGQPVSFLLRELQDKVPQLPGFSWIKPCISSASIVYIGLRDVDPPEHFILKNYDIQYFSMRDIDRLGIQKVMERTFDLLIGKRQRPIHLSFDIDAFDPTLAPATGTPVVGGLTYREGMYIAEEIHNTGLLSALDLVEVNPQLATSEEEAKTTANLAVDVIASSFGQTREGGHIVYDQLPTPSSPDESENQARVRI
The experiment in a line: in vitro enzyme assay to detect the production of urea directly proportional to the activity of Arginase II. Note: in the data most compounds retested in dose-response had high values. The format is functional. Particulars: 33.3 µM.

Experiment [7] has as its target T4, Proteasome subunit beta (Trypanosoma cruzi) (UniProt O96673).
T4 sequence (whole entry): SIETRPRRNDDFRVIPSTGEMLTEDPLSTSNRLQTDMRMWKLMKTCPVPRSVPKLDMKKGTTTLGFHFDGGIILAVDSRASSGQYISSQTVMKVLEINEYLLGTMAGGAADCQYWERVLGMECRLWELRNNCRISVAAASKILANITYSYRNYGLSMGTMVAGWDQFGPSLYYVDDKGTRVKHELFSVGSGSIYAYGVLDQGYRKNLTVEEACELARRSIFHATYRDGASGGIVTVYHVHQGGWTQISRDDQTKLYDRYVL
Briefly: Trypanosoma cruzi proteasome chymotrypsin-like activity (TcProtChymo) assay. Note: in the data most compounds retested in dose-response had high values. Particulars: 9.37 µM. Type of experiment: functional.

The species named for another experiment is Homo sapiens. Briefly: To identify inhibition of the IFN signalling (Jak-Stat) pathway via expression of an eGFP reporter gene under the control of an IFN-stimulated response element (ISRE) containing MxA promoter. Type of experiment: functional. Conditions: 30 µM.
Experiment [8] concerns the target Shiga toxin 2 (Escherichia coli O157:H7) (UniProt P09385+P09386). The experiment in a line: E. coli 0.157:H7 Shiga Toxin SOP - stx2 screening assay. The format is functional. Conditions: 30 µM.
In experiment [9] the target is T5, Tyrosyl-tRNA synthetase, putative (Trypanosoma cruzi (strain CL Brener)) (UniProt Q4DSP6).
T5 sequence (whole entry): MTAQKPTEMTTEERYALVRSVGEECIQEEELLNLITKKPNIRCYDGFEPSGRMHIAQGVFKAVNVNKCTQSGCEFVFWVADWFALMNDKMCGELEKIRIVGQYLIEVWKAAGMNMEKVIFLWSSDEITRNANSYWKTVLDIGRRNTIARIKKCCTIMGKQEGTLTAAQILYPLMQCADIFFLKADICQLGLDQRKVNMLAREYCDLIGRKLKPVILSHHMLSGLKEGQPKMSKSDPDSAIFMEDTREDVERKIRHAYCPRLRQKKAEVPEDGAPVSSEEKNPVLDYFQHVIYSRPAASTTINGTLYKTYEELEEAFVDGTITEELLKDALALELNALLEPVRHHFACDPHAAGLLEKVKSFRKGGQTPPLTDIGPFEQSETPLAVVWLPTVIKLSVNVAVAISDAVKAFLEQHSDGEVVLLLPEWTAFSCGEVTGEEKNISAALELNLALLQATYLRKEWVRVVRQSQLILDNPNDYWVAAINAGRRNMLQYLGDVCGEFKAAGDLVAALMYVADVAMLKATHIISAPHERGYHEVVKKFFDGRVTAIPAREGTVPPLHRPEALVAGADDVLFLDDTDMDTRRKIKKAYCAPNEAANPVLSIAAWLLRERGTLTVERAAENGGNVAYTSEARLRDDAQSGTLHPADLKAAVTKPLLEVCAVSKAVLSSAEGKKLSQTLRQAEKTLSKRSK
Briefly: Trypanosoma cruzi tyrosyl tRNA synthetase (TcYRS) _High Tyrosine SOP. Note: in the data most compounds retested in dose-response had high values. The format is functional. Conditions: 30 µM.

Experiment [10] concerns the target T5, Tyrosyl-tRNA synthetase, putative (Trypanosoma cruzi (strain CL Brener)). Briefly: Trypanosoma cruzi tyrosyl tRNA synthetase (TcYRS) SOP. The format is functional. Conditions: 30 µM.
In experiment [11] the target is Chromo domain-containing protein 1 (Saccharomyces cerevisiae (strain ATCC 204508 / S288c) (Baker's yeast)) (UniProt P32657). Briefly: ScCHD-1 Enzyme Inhibition Assay. Note: in the data most compounds retested in dose-response had high values. The format is functional. Conditions: 30 µM.
Chromo domain-containing protein 1 (Saccharomyces cerevisiae (strain ATCC 204508 / S288c) (Baker's yeast)), sequence (P32657 whole entry, the tested form may be a part): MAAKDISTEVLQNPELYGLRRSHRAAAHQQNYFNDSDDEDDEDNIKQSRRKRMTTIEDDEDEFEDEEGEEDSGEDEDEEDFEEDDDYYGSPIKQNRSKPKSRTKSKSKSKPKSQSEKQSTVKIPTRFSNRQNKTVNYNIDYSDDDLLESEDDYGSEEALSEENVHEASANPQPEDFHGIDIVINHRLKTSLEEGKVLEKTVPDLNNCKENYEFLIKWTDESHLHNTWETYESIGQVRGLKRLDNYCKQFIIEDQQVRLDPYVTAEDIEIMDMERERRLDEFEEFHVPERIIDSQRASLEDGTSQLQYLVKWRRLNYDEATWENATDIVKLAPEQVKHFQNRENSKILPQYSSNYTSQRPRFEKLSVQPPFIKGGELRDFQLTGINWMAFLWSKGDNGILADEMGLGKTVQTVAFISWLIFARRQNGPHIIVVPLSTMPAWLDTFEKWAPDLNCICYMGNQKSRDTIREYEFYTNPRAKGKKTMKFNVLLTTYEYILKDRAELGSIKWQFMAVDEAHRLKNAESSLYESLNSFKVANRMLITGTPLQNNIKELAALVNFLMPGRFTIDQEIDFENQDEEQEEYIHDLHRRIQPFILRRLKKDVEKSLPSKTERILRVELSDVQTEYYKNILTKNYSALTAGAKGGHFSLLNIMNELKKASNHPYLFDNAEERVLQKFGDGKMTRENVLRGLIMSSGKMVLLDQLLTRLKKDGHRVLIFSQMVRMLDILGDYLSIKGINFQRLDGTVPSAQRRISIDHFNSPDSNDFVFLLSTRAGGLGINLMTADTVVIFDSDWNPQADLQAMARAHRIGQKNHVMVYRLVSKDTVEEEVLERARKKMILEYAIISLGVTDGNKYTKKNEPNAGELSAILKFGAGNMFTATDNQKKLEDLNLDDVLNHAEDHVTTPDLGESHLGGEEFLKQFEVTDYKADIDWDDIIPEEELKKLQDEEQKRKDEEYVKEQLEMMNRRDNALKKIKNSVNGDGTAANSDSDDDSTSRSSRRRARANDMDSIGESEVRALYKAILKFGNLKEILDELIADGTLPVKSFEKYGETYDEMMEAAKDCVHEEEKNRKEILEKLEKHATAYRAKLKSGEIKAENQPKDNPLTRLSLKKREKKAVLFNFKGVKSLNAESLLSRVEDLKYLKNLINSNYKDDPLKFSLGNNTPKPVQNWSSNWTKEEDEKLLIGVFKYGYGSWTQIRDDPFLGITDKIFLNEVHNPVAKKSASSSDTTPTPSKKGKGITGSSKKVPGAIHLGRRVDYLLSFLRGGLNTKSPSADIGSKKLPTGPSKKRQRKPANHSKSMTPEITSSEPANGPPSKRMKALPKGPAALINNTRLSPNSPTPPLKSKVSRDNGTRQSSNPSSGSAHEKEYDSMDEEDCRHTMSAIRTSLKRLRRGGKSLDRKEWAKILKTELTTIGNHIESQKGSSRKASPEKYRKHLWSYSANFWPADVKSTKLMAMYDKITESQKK

Sialic acid-binding Ig-like lectin 9 (Homo sapiens), sequence (Q9Y336 whole entry): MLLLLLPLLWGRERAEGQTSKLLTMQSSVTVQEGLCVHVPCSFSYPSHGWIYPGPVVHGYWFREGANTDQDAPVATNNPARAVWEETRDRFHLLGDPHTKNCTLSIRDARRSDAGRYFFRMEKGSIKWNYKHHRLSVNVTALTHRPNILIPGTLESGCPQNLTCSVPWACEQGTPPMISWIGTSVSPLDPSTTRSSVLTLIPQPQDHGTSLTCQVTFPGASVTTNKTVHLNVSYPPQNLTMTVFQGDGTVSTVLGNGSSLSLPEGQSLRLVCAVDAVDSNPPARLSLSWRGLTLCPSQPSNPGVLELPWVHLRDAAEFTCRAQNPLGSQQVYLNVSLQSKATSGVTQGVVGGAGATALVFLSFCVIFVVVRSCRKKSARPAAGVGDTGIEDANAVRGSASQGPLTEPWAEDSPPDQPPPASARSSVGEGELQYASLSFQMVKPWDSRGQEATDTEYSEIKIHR
Protein translocase subunit SecA (Escherichia coli (strain K12)), sequence (P10408 whole entry): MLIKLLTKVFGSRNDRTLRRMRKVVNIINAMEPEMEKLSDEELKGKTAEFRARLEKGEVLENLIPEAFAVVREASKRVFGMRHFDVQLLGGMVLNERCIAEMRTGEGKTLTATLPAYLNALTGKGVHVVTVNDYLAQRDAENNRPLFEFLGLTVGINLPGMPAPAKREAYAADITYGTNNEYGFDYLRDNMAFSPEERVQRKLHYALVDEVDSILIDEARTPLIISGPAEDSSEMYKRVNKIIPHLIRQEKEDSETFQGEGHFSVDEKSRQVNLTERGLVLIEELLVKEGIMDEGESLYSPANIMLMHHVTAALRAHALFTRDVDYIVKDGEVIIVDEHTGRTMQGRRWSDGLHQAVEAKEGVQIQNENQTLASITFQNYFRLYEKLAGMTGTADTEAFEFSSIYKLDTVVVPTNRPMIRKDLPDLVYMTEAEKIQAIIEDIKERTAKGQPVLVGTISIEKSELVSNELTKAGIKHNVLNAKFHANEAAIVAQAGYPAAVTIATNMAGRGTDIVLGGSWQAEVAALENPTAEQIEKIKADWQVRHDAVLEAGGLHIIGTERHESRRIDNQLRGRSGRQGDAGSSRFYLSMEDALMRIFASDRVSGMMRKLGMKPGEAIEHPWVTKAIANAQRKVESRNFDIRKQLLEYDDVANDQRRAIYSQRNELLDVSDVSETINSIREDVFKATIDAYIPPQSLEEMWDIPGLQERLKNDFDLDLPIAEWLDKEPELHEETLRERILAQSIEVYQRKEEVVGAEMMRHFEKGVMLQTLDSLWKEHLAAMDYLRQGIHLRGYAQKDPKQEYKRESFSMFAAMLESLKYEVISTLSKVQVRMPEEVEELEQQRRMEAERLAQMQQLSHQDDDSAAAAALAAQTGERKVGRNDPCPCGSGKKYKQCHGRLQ

With `COCc1cncc2c1CCN(Cc1ccccn1)C2`, the Percent Effect is -5.11% in [1]; 5.41% in [2]; 3.14% in experiment [3]; -2.9% in [4]; -3.72% in experiment [5]; -0.391% in the experiment with Trypanosoma cruzi. The Percent Effect is 4.58% in [6]; 14.4% in experiment [7]; 2.95% in the experiment filed under Homo sapiens; -55.7% in experiment [8]; 14.8% in experiment [9]; 23.2% in experiment [10]. The Percent Effect in experiment [11] turned out to be 1.79%.
As to `Cn1cc(CN2CC[C@H]3CO[C@H](CNc4ncccn4)[C@H]3C2)cn1`, the Percent Effect in experiment [1] is -1.24%; in experiment [2] it was 13.3%; in experiment [3], -0.0582%; in experiment [4], 1.6%; in experiment [5], -7.11%; in the experiment with Trypanosoma cruzi, 5.02%. Besides, the Percent Effect in experiment [6] is -57.2%; in [7], 9.4%; in the experiment filed under Homo sapiens, 3.12%; in [8], -32.2%; in experiment [9] it was 7.29%; in experiment [10], 22.5%. In [11], the Percent Effect was -6.99%.
Regarding `CCN(CC)C(=O)c1ccc(NC(=O)CNc2ccc(Br)cc2F)cc1`, the Percent Effect in experiment [1] was -3.06%; in experiment [2], 10.5%; in experiment [3] it was 0.958%; in experiment [4] it was 1.85%; in experiment [5], -6.58%; in the experiment on Trypanosoma cruzi it was 1.85%. Also, the Percent Effect in [6] was -17.8%; in experiment [7] it was 12%; in the experiment listed under Homo sapiens, 2.22%; in experiment [8], -41.8%; in experiment [9], 5.32%; in experiment [10], 20.8%. For the same compound, in experiment [11], the Percent Effect is -13%.
Consider `NC(=O)N1C[C@H]2CN(Cc3nccs3)C[C@H]2C1`, for which the Percent Effect is 0.982% in experiment [1]; 10.8% in [2]; 2.58% in experiment [3]; 9.05% in [4]; -13% in experiment [5]; -3.62% in the experiment with Trypanosoma cruzi. In addition, the Percent Effect is 1.59% in experiment [6]; 16.6% in experiment [7]; 5.62% in the experiment filed under Homo sapiens; -3.75% in experiment [8]; 3.24% in experiment [9]; 12.8% in [10]. In addition, the Percent Effect in experiment [11] is -3.89%.
Consider `CN1CCCC(c2n[nH]c3ncccc23)C1` (stereo not given), for which the Percent Effect in [1] was -3.58%; in experiment [2] it was -1.35%; in [3], -7.01%; in experiment [4], 6.99%; in [5], 2.48%; in the experiment on Trypanosoma cruzi, -0.198%. Moreover, the Percent Effect in experiment [6] is -0.232%; in [7], 5.93%; in the experiment listed under Homo sapiens, -5.01%; in [8] it was 1.35%; in experiment [9], 2.15%; in [10], 1.3%. In addition, in [11], the Percent Effect worked out at 6.39%.
